Laboratory results as given in the supplement of paper PMC10338343.
± gives the standard deviation.

Experiments:
[1] = system: MILI (PIWIL2) piRISC loaded with piRNA #1 (26 nt); assay: pre-steady-state target cleavage rate (min^-1); guide: piRNA #1 5'p-UGAGGUAGUAGGUUGUAUAGUAUCCA; higher = faster piRNA-guided slicing of the target; conditions: auxiliary factor: 500 nM mouse GTSF1
Summary of the method: (§1)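 With or without 500 nM GTSF1 partner protein, 1 nM active affinity-purified piRISC carrying one synthetic guide was mixed with 0.1 nM transcribed, DNA-blocked target RNA library in HEPES–potassium acetate buffer at 33 °C for 0–8 or 0–960 min. Uncleaved targets were sequenced and normalised to depth and to weakly complementary targets, three trials were pooled, and k3 was capped at 0.0001 min^-1. The pre-steady-state cleavage rate came from a burst-and-steady-state fit.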

[2] = system: EfPiwi piRISC loaded with piRNA #1 (26 nt); assay: pre-steady-state target cleavage rate (min^-1); auxiliary factor: 500 nM Ephydatia muelleri Gtsf1; guide: piRNA #1 5'p-UGAGGUAGUAGGUUGUAUAGUAUCCA; MIWI and MILI are mouse PIWI proteins and EfPiwi is from a freshwater sponge; tags in brackets are library labels; higher = faster piRNA-guided slicing of the target
Summary of the method: as §1

Row | Sequence | pre-steady-state target cleavage rate [1] | pre-steady-state target cleavage rate [2]
1 | GGAGACCAUAUUAUACAACCUACUACCUCA | 0.188 ± 0.015 | 0.116 ± 0.036
2 | GGAGACCAUACUAUACAACAUACUACCUCA | 0.0769 ± 0.0092 | 0.00326 ± 0.0021
3 | GGAGACCUAUGUAUACAACCUACAACCACA | 0.0115 ± 0.0032 | < 0.0001
4 | GGAGUGGAUACUAGUACAACCUACUACCUCA | 0.141 ± 0.011 | 0.175 ± 0.056
5 | GGAGACGAUAUUAUACAACCUACUACCUCA | 0.214 ± 0.013 | 0.00616 ± 0.0034
6 | GGAGACGUUACUAUACAUCCUACUACCUCA | 0.293 ± 0.018 | 0.00676 ± 0.003
7 | GGAGUGGAUACUAUCCAACCUACUACCUCA | 0.197 ± 0.01 | 0.0097 ± 0.0041
8 | GGAGACGAGACUAUACAACCUACUACCUCA | 0.214 ± 0.034 | 0.0942 ± 0.032
9 | GGAGACCUUACUAUACAAGCUACUACCUCA | 0.225 ± 0.015 | 0.00386 ± 0.002
10 | GGAGAGGAUACUAUCCAACCUACUACCUCA | 0.232 ± 0.015 | 0.00889 ± 0.004
11 | GGAGUGGAUAGUAUACAACCUACUAGCUCA | 0.00679 ± 0.003 | 0.00291 ± 0.0018
12 | GGAGACGAUACUAUAGUACCUACUACCUCA | 0.193 ± 0.013 | 0.00438 ± 0.0021
13 | GGAGACCUAACUAUACCACCUACUACCUCA | 0.0944 ± 0.018 | 0.0066 ± 0.0031
14 | GGAGUGGAUACUAUUCAAGCUACUACCUCA | 0.221 ± 0.013 | 0.0053 ± 0.0025
15 | GGAGUGGUUACUAUACAAGCUACUACCUCA | 0.213 ± 0.016 | 0.00582 ± 0.0018
16 | GGAGAGGAAACUAUACAACCUAGUACCUCA | 0.0133 ± 0.0079 | 0.00323 ± 0.0013
17 | GGAGAGGAUACUAAACAACCAACUACCUCA | 0.00772 ± 0.0023 | 0.00246 ± 0.0017
18 | GGAGAGGAUACUAUACAACCUACUACCGUCA | 0.0203 ± 0.0064 | 0.00833 ± 0.0032
19 | GGAGUGGAUACUAUACAACGUACAACCUCA | 0.0258 ± 0.0036 | 0.00367 ± 0.0016
20 | GGAGACCAUACUAUAAAACCUACUACCUCA | 0.2 ± 0.016 | 0.00433 ± 0.0026

Row | Sequence | pre-steady-state target cleavage rate [1] | pre-steady-state target cleavage rate [2]
21 | GGAGACGAUACUAUACUACCUACAACCUCA | 0.181 ± 0.017 | 0.00176 ± 0.0015
22 | GGAGAGGAUACUAUCACAACCUACUACCUCA | 0.136 ± 0.011 | 0.0777 ± 0.031
23 | GGAGACCUAUGAUUACAACCUACUACCUCU [g2:g17:cont:t1U] | 0.00674 ± 0.0025 | 0.732 ± 0.29
24 | GGAGAGGAUACUAUACAUCCUACUUCCUCA | 0.0107 ± 0.0033 | 0.00317 ± 0.0017
25 | GGAGACCAUAUAUACAACCUACUACCUCA | 0.05 ± 0.0081 | 0.00541 ± 0.0043
26 | GGAGUGGAUACUUUACUACCUACUACCUCA | 0.16 ± 0.01 | 0.00437 ± 0.0036
27 | GGAGAGGAUACUAUAGAAGCUACUACCUCA | 0.0647 ± 0.0095 | 0.00238 ± 0.0021
28 | GGAGACCUAACUAUACAACCUACUACGAGA | 0.0403 ± 0.019 | 0.00515 ± 0.0032
29 | GGAGACGAUACCUAUACAACCUACUACCUCA | 0.104 ± 0.025 | 0.0601 ± 0.023
30 | GGAGAGGAUACUAUACAACCUACUCCCUCA | 0.0191 ± 0.006 | 0.00429 ± 0.0017
31 | GGAGAGGUUACUAUACAACCUACUACGUCA | 0.011 ± 0.0037 | 0.00435 ± 0.0016
32 | GGAGACCAUUCUAUACAACCUACUACGUCA | 0.0404 ± 0.0088 | 0.0027 ± 0.0025
33 | GGAGACCUAACUAUACAACCUAGUUCCUCA | 0.00721 ± 0.0051 | 0.00297 ± 0.0025
34 | GGAGUGGAUACUAUACAACGUACUAGCUCA | 0.0104 ± 0.0027 | 0.00412 ± 0.0023
35 | GGAGACGAUACUAGUACAACCUACUACCUCA | 0.153 ± 0.013 | 0.0047 ± 0.0025
36 | GGAGAGGUAACUAUACAACCUACUACCUCA | 0.103 ± 0.015 | 0.00695 ± 0.0039
37 | GGAGACCAUACUAUACAACCUACUACCUAA | 0.139 ± 0.015 | 0.0194 ± 0.0072
38 | GGAGAGGUUACUAUACAACCUACAACCUCA | 0.0663 ± 0.015 | 0.00313 ± 0.0018
39 | GGAGAGGAUACUAUACAACCUGCUACCUCA | 0.066 ± 0.0089 | 0.114 ± 0.043
40 | GGAGACCUAUGUAUACAACCUACUACCUCCA | 0.0928 ± 0.016 | 0.00535 ± 0.004

Row | Sequence | pre-steady-state target cleavage rate [1] | pre-steady-state target cleavage rate [2]
41 | GGAGAGGUUACUAUAGAACCUACUACCUCA | 0.157 ± 0.018 | 0.00277 ± 0.0023
42 | GGAGACCAUACUAUACUACCUACUACCUGA | 0.134 ± 0.019 | 0.00271 ± 0.0014
43 | GGAGACGAUACUUUACAACCAACUACCUCA | 0.00466 ± 0.0023 | 0.00358 ± 0.0022
44 | GGAGACGAUACUAAACAACCUACUACCUGA | 0.124 ± 0.02 | 0.00288 ± 0.0022
45 | GGAGACGAUACUAUGACAACCUACUACCUCA | 0.186 ± 0.017 | 0.00896 ± 0.0044
46 | GGAGUGGAUACUAUAGAACCUACUACCACA | 0.0519 ± 0.0082 | 0.0024 ± 0.001
47 | GGAGACCAUACUAUAUCAACCUACUACCUCA | 0.0898 ± 0.011 | 0.0136 ± 0.0068
48 | GGAGACCUUACUAUACAACCUACAACCUCA | 0.126 ± 0.016 | 0.00341 ± 0.0024
49 | GGAGUGGUUACUAUACAACCUACUACCACA | 0.0961 ± 0.0098 | 0.00384 ± 0.0022
50 | GGAGACCAUACUAUACAUCCUACUUCCUCA | 0.176 ± 0.03 | 0.00272 ± 0.0026
51 | GGAGACCUUACUAUCACAACCUACUACCUCA | 0.143 ± 0.016 | 0.00983 ± 0.0039
52 | GGAGACCUAUCUUUACAACCUACUACCUCA | 0.063 ± 0.0089 | 0.0058 ± 0.0037
53 | GGAGACGAUAACUAUACAACCUACUACCUCA | 0.116 ± 0.0099 | 0.0617 ± 0.023
54 | GGAGACGAUACUAUACAACCUACUAGCUGA | 0.0101 ± 0.0055 | 0.00481 ± 0.0027
55 | GGAGUGGAUACUAUACAACCUUCUACCUCA | 0.00895 ± 0.002 | 0.0116 ± 0.0048
56 | GGAGACGUUACUAUACUACCUACUACCUCA | 0.169 ± 0.011 | 0.00494 ± 0.0024
57 | GGAGUGGAUACUUUACAAGCUACUACCUCA | 0.192 ± 0.013 | 0.00397 ± 0.0024
58 | GGAGACCUAACUAUACAACCUACUAGCUCA | 0.0915 ± 0.027 | 0.00459 ± 0.0036
59 | GGAGACCAUACUAUACAAGCUACUACGUCA | 0.139 ± 0.022 | 0.00359 ± 0.0023
60 | GGAGACGAUACUAAACAACCAACUACCUCA | 0.00769 ± 0.0028 | 0.0024 ± 0.0017
